From PubChem
Most compounds without a hit are left out; they make up all but 4.6% or so of the library.
CF NFkB block = inhibitors of PAF-induced NF-kB signaling, primary screen, cell-based, GFP fluorescence, uHTS | KKLEB NF-kB-GFP reporter, GFP fluorescence overnight | inhibition, % at 5 µM | 0.86% of 360,000 active;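 active = at least 50% inhibition at 5 µM, scaled per plate between neutral and stimulator controls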;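 note: PAF is a Pseudomonas aeruginosa culture filtrate used as stimulus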
HIF-2a inh = HIF-2a reporter inhibitors, primary screen, luminescence, 786-0 RCC cells; 786-0 RCC cells HIF-2a reporter, luciferase luminescence, overnight; inhibition, % at 18.8 µM; 0.72% of 360,000 active;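 active = inhibition of the luminescence signal of 40% or more relative to plate controls, in a single-dose primary screen at 18.75 µM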
ABHD5-PLIN5 inh = ABHD5-PLIN5 interaction inhibitors, primary screen, cell lysate, split luciferase complementation, luminescence | Perilipin-5 (Homo sapiens) + 1-acylglycerol-3-phosphate O-acyltransferase ABHD5 (Homo … | Split G. princeps luciferase complementation, 4 h | inhibition, % at 4 µM | 0.78% of 360,000 active;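 active = inhibition above the mean inhibition across every tested compound plus 3 SD, cut at about 22% in these data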
Target sequence (Q00G26 whole entry, looked up): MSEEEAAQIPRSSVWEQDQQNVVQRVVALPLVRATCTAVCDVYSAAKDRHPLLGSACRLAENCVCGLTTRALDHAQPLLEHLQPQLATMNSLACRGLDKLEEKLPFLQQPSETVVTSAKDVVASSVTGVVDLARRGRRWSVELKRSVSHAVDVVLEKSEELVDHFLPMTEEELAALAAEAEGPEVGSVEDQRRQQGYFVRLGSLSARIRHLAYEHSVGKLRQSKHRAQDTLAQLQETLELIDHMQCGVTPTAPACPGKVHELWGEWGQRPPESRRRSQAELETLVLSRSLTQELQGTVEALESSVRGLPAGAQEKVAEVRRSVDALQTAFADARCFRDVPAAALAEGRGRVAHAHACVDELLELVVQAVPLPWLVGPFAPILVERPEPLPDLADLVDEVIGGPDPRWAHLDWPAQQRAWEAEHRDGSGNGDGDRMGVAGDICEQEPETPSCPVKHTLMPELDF
Target sequence (Q8WTS1 whole entry, looked up): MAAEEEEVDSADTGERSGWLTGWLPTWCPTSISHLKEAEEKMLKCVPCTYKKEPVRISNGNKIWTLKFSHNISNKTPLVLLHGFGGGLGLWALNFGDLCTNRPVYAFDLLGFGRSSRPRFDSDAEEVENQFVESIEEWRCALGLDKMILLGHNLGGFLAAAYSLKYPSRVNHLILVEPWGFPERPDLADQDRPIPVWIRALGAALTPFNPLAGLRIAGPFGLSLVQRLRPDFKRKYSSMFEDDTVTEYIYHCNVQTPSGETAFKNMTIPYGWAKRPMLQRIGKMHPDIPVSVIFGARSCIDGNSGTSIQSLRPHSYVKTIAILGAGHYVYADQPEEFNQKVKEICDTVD
Peg3 promoter = Peg3 promoter-driven luciferase inhibitors, primary screen, cell-based, HeLa, luciferase luminescence; inhibition, % at 20 µM; 1.7% of 360,000 active; AID 588405, 2011; HeLa PEG-Prom luciferase reporter, overnight;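 active = inhibition of at least 50% at 20 µM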
KKLEB tox = cytotoxicity in KKLEB CF airway cells, primary screen, cytotoxicity control for CF NF-kB inhibitor project, cell-based, uHTS, fluorescence assay plates. KKLEB CF airway cells viability, ATPlite luminescence, overnight; stronger effect = lower value; cells stimulated with P. aeruginosa culture filtrate. activity change (cytotoxicity), % at 5 µM. 0.36% of 360,000 active;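 active = corrected activity change at or below -50% at 5 µM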
Mdm2 MdmX PPI = inhibitors of human Mdm2-MdmX association, primary screen, cell-based, luminescence, split luciferase, SaOS-2, uHTS; Protein Mdm4 (Homo sapiens) + E3 ubiquitin-protein ligase Mdm2 (Homo sapiens), …; SaOS-2 split-luciferase Mdm2/MdmX complementation; inhibition, % at 8 µM; 3% of 330,000 active; AID 485346, 2010;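 active = inhibition of at least 50% at 8 µM in the primary screen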
Mdm2-MdmX conf = Mdm2-MdmX complex disruptors, retested hits, confirmation, luminescence, single concentration; shares compounds with Mdm2 MdmX PPI; Mdm2-MdmX binding, luminescent assay; inhibition, % at 8 µM; 55% of 10,000 active; AID 489028, 2010; in the data active = inhibition above about 40%
FLuc counter = full-length luciferase signal inhibition, confirmation, counter-screen for Mdm2/MdmX interaction inhibitor project, cell-based, single concentration, SaOS-2 | shares compounds with Mdm2 MdmX PPI | SaOS-2 full-length luciferase counterscreen, luminescence | inhibition, % at 8 µM | 77% of 6,200 active;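 active = mean inhibition at 8 µM reaching about 37%, which flags the compound as non-specific, limit read from the data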;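 note: p53-null SaOS-2 cells with luciferase driven by a doxycycline-inducible promoter; compound on cells about two nights before reading with doxycycline added after day one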
Of the large screens only hits and unclear results are named; the others gave an inactive call (follow-up assays come after a bar, where shown).

CCc1nn(CC(=O)NC2CCN(Cc3ccccc3)CC2)c(=O)c2cc3cc(F)ccc3n12	Mdm2 MdmX PPI 58 | Mdm2-MdmX conf inactive
Cc1nc(Cl)c(C(=O)NC(=O)Nc2cccc(C(F)(F)F)c2)c(C)c1[N+](=O)[O-]	Mdm2 MdmX PPI 57 | Mdm2-MdmX conf inactive
COc1ccc(-c2coc3c(C(=O)N4CCN(C)CC4)cccc23)c(C)c1	none (no result: Mdm2 MdmX PPI)
O=C(NCc1ccc(Cl)cc1Cl)Nc1nc([C@@H]2O[C@H](CO)[C@@H](O)[C@H](O)[C@H]2O)cs1	none (no result: Mdm2 MdmX PPI)
CCc1nc2ccc(C(=O)NC3CCC(C)CC3)cc2nc1CC (stereo not drawn)	none
O=C(Nc1ccc(Cl)c(C(F)(F)F)c1)c1ccncc1	none
COc1cccc(CNn2cnnc2)c1OCc1ccc(F)cc1	none
CCN1C(=O)Nc2cccc3cccc1c23	Mdm2 MdmX PPI 84 | Mdm2-MdmX conf 62 | FLuc counter 57
CCOc1ccccc1N1CC(O)=C(c2nc3ccccc3s2)C1=N	Mdm2 MdmX PPI 56.8 | Mdm2-MdmX conf 57.5 | FLuc counter 57.8
Cc1ccc(/C=C2\SC(=S)N(CC(=O)Nc3cccnc3)C2=O)cc1	none
COc1cccc(CNCCc2c[nH]c3ccccc23)c1OCc1ccccc1	Peg3 promoter 105, Mdm2 MdmX PPI 54 | Mdm2-MdmX conf inactive
CNC(=O)c1c(NC(=O)c2ccc(S(=O)(=O)N(C)c3ccccc3)cc2)sc2c1CCN(C(C)C)C2	none (no result: CF NFkB block, HIF-2a inh, ABHD5-PLIN5 inh, Peg3 promoter, KKLEB tox)
CCN(CCCNC(=O)CCCOc1cc(=O)n(C)c2ccccc12)Cc1ccccc1	Mdm2 MdmX PPI 52 | Mdm2-MdmX conf inactive
CCn1c(SCC(=O)Nc2cccc(NC(C)=O)c2)nc2c([nH]c3ccccc32)c1=O	CF NFkB block 61, KKLEB tox -52, Mdm2 MdmX PPI 78 | Mdm2-MdmX conf inactive
COc1ccccc1NC(=O)c1ccc(CN(c2cc(Cl)ccc2C)S(=O)(=O)c2ccccc2)cc1	Mdm2 MdmX PPI 61 | Mdm2-MdmX conf inactive
COc1ccc(NS(=O)(=O)c2cc([N+](=O)[O-])ccc2N/N=C\c2c(C)[nH]c3ccccc23)cc1	Mdm2 MdmX PPI 77 | Mdm2-MdmX conf inactive
COc1ccc(-c2cc(-c3ccc(O)cc3)nc(N)c2C#N)cc1OC	Mdm2 MdmX PPI 58.5 | Mdm2-MdmX conf 42.0 | FLuc counter 100.4
Cc1ccccc1OCC(=O)NNC(=O)C1CC(=O)N(c2ccc3c(c2)OCCO3)C1 (stereo not drawn)	none
Cc1nc(N)sc1C(=O)N/N=C/c1c[nH]c2ccccc12	Mdm2 MdmX PPI 51 | Mdm2-MdmX conf inactive
CC(C)OCCCN(C)C1CCN(S(=O)(=O)c2ccc(-c3cc(C(F)(F)F)no3)s2)CC1	Mdm2 MdmX PPI 50 | Mdm2-MdmX conf inactive
Cc1ccc2nc(-c3ccccc3)cc(C(=O)N(C)CC(=O)Nc3ccccc3Br)c2c1	Mdm2 MdmX PPI 53 | Mdm2-MdmX conf inactive
N/C(=N\OC(=O)c1ccc2ccccc2c1)c1ccncc1	none
CCOC(=O)c1c(NC(=O)C2=C(C)NC(=S)NC2c2ccc(CC)cc2)sc(C)c1C (stereo not drawn)	Mdm2 MdmX PPI 64 (no result: CF NFkB block, HIF-2a inh, ABHD5-PLIN5 inh, Peg3 promoter, KKLEB tox) | Mdm2-MdmX conf inactive
O=C(c1ccc(Cn2c(=O)[nH]c3ccccc3c2=O)cc1)N1CCN(c2ccc(Cl)cc2)CC1	Mdm2 MdmX PPI 65 | Mdm2-MdmX conf inactive
CCN1C(=O)c2cccc3c(NC(=O)c4ccc(S(=O)(=O)N5CCOCC5)cc4)ccc1c23	Mdm2 MdmX PPI 51 | Mdm2-MdmX conf 49 | FLuc counter 94
Cc1ccc(NC(=O)C(C)N2C(=O)c3ccccc3C2=O)cc1C (stereo not drawn)	none
C/C(=N\NC(=O)c1cc(C2CC2)nc2ccccc12)c1ccc(C)s1	none
COc1ccc(Cn2c(-c3ccccc3C)nc3c(c(=O)c4ccccc4n3C)c2=O)cc1	none
COc1cccc(N(C(=O)Cn2nnc(-c3ccc(Cl)cc3)n2)C(C(=O)NCC2CCCO2)c2ccc(C)cc2)c1 (stereo not drawn)	Mdm2 MdmX PPI 56 | Mdm2-MdmX conf inactive
O=C(NNC1=C(C(=O)C(F)(F)F)CCC1)c1ccccc1O	none | Mdm2-MdmX conf inactive
COc1ccc2[nH]c3c(c2c1)CCNC3C1CC=C(C)CC1 (stereo not drawn)	Mdm2 MdmX PPI 67 | Mdm2-MdmX conf 61 | FLuc counter 57
CCOC(=O)c1ccc(Nc2ccc(-c3ccc(OC)c(OC)c3)nn2)cc1	none
O=C(CCCN1C(=O)/C(=C\c2cccc(Br)c2)SC1=S)Nc1cccnc1	HIF-2a inh 61, Peg3 promoter 96, Mdm2 MdmX PPI 100 | Mdm2-MdmX conf 86 | FLuc counter inactive
Cc1cc(C)c2c(n1)nn1c(N3CCN(c4ccccc4C)CC3)cc(C)nc21	Mdm2 MdmX PPI 64 | Mdm2-MdmX conf inactive
CN(C(=O)c1ccccc1C(=O)OCC(=O)Nc1cccc(Br)c1)c1ccccc1	none
Cc1cc(C)cc(C(=O)NCC(=O)OCC(=O)N2CCCC2)c1	none (no result: Mdm2 MdmX PPI)
Oc1ccc(Nc2nc3ccccc3nc2Nc2ccc(O)cc2)cc1	HIF-2a inh 75.0, ABHD5-PLIN5 inh 57.2, Peg3 promoter 96.4, Mdm2 MdmX PPI 100.4 | Mdm2-MdmX conf inactive
CC[C@H](C)[C@@H](C(=O)NCCCCCCCCCCC(=O)N1CCN(C(=O)OC(C)(C)C)CC1)n1cc(CCCCN=C(NC(=O)OC(C)(C)C)NC(=O)OC(C)(C)C)nn1	Mdm2 MdmX PPI 64 (no result: CF NFkB block, HIF-2a inh, ABHD5-PLIN5 inh, Peg3 promoter, KKLEB tox) | Mdm2-MdmX conf inactive
Cc1cc(NC(=O)CSc2nnc3c(C)cc4cc(C)c(C)cc4n23)no1	Mdm2 MdmX PPI 78 | Mdm2-MdmX conf inactive
COc1ccc(C(=O)Nc2nc3c(s2)CCCC3)cc1S(=O)(=O)N1CCCc2ccccc21	Mdm2 MdmX PPI 91 | Mdm2-MdmX conf 90 | FLuc counter inactive
